The structures appear in SMILES notation. Records with an inconclusive call do not appear. Some compounds were tested as several samples or in several runs, with calls that do not always agree. The source made the active and inactive calls. Unless noted, calls follow the shape of the full dose curve.

The nature of assay [1]: Nuclear factor erythroid 2-related factor 2/antioxidant responsive element (Nrf2/ARE) small molecule agonists: qHTS cell viability counter screen in human keratinocytes (AID 1919968; active = well fitted curve in the direction sought with a large enough effect in the repeat runs; an effect the other way counts as inactive or inconclusive; also: nearly all actives have a fitted effect of over 55% in size). In a few lines: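 In human HaCaT keratinocytes stably expressing an ARE-driven luciferase, compound exposure lasted 23 h at 37 C under 5% CO2. Viable cells are quantified with a protease-based fluorogenic reagent (CellTiter-Fluor) read 1 h after addition.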
For orientation: In qHTS, concentration-response curves come from the screen itself.

The nature of assay [2]: Nuclear factor erythroid 2-related factor 2/antioxidant responsive element (Nrf2/ARE) small molecule agonists: luciferase reporter gene qHTS assay in human keratinocytes (AID 1919969). Also: nearly all actives have a fitted effect of over 35% in size.
Assay [3] has as its target Gonadotropin-releasing hormone receptor (Homo sapiens) (UniProt P30968). The assay can be described thus: Human gonadotropin-releasing hormone receptor (GnRHR) small molecule agonists, calcium flux assay in GnRHR-HEK293 cells (AID 1920063). Also: nearly all actives have a fitted effect of over 35% in size. In a few lines: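 Intracellular calcium rise is the read-out: engineered human GnRHR HEK293 cells, dye-loaded, are exposed to DMSO-dissolved compounds and fluorescence at Ex/Em 480/540 is tracked for 3 min.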
(In general: Calcium assays in cells follow changes in intracellular calcium, usually with a dye or a luminescent sensor.)

Assay [4] concerns the target KiSS-1 receptor (Homo sapiens) (UniProt Q969F8). The assay can be described thus: Human kisspeptin (KISS1R) small molecule agonists, calcium flux assay in KISS1R-HEK293 cells (AID 1920064; active = well fitted curve in the direction sought with a large enough effect in the repeat runs; an effect the other way counts as inactive or inconclusive). Put shortly: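 Concentration-response testing used 15 concentrations in triplicate on human KISS1R-expressing HEK293 cells. Calcium-dependent fluorescence (Ex/Em 480/540) was followed kinetically for 3 min after compound transfer.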

Assay [5] is described as follows: p53 small molecule agonists, cell-based qHTS assay with rat liver microsomes (AID 1963578). Put shortly:
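p53RE-bla cells, 4,000/well, pre-incubated 5 h, then given compounds plus rat liver microsomes (0.5 mg/mL final) and NADPH (0.5 mg/mL final). Incubation 16 h at 37 C; beta-lactamase reporter read by LiveBLAzer fluorescence after 2 h at room temperature.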

A short description of assay [6]: p53 small molecule agonists, cell-based qHTS assay with human liver microsomes: qHTS cell viability counter screen (AID 1963579). Also: nearly all actives have a fitted effect of over 45% in size. Put shortly:
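p53RE-bla cells, 4,000/well, dosed 5 hours after plating, with human liver microsomes (0.5 mg/mL final) plus NADPH (0.5 mg/mL final), 16 hours at 37 C. Viability read as CellTiter-Glo luminescence after 30 min at room temperature.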

Assay [7] is described as follows: p53 small molecule agonists, cell-based qHTS assay with rat liver microsomes: qHTS cell viability counter screen (AID 1963580). Also: nearly all actives have a fitted effect of over 45% in size. Put shortly:
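Cytotoxicity counter screen: intracellular ATP measured by CellTiter-Glo luminescence in the same wells as the beta-lactamase reporter read, on HCT-116 p53RE-bla cells exposed 16 h at 37 C to compounds with rat liver microsomes and NADPH, each 0.5 mg/mL final.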

A short description of assay [8]: p53 small molecule agonists, cell-based qHTS assay: qHTS cell viability counter screen (AID 1963581). Also: nearly all actives have a fitted effect of over 45% in size. Put shortly:
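Luminescence from CellTiter-Glo, reflecting ATP content, serves as the cytotoxicity measure; it is taken after the 2 h reporter substrate step in HCT-116 p53RE-bla cells dosed for 16 h at 37 C.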

The target of assay [9] is 5-hydroxytryptamine receptor 2A (Homo sapiens) (UniProt P28223). The assay is described as follows: 5-hydroxytryptamine receptor 2A (HTR2A) small molecule antagonists, cell-based qHTS assay (AID 1963586). Also: nearly all actives have a fitted effect of over 45% in size. Put shortly: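 CHO cells stably expressing human HTR2A were plated for 18 h at 37 C, then loaded with calcium dye for 1 h. Compounds were preincubated 5 min at room temperature before DOI (4 nM solution) was added. Kinetic fluorescence was read for 3 min.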
Sequence of 5-hydroxytryptamine receptor 2A (Homo sapiens) (P28223 whole entry, looked up): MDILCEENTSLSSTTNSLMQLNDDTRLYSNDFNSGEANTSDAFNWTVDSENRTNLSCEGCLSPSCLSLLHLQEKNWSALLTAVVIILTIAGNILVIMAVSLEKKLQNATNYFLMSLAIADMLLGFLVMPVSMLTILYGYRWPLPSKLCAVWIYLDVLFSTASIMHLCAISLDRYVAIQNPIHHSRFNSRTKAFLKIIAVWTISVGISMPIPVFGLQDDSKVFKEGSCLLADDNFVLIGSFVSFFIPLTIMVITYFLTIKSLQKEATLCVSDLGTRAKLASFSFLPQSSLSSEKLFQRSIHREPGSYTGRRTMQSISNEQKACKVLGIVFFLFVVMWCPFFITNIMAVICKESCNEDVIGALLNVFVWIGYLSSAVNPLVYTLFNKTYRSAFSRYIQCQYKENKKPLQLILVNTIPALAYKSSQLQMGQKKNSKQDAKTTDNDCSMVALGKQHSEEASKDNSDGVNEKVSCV

Assay [10] has the same target. The assay can be described thus: 5-hydroxytryptamine receptor 2A (HTR2A) small molecule agonists, cell-based qHTS assay (AID 1963587). Also: nearly all actives have a fitted effect of over 30% in size. Put shortly: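 CHO cells stably expressing human HTR2A, plated 18 h, loaded with calcium dye 1 h at 37 C. Agonist mode: compounds added and intracellular calcium fluorescence recorded kinetically for 2 min at 1 sec intervals.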
Assay [11] deals with Muscarinic acetylcholine receptor M1 (Homo sapiens) (UniProt P11229). The assay is described as follows: Cholinergic receptor muscarinic 1 (CHRM1) small molecule antagonists, cell-based qHTS assay (AID 1963588). Also: nearly all actives have a fitted effect of over 40% in size. Put shortly:
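Compounds were tested at 15 concentrations in three independent runs. Dye-loaded CHRM1-CHO cells were exposed 5 min at room temperature before stimulation by acetylcholine added at 50nM. Intracellular calcium was read kinetically on FDSS for 3 min.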

Assay [12] shares this target. The assay is described as follows: Cholinergic receptor muscarinic 1 (CHRM1) small molecule agonists, cell-based qHTS assay (AID 1963589). Also: nearly all actives have a fitted effect of over 35% in size. In a few lines: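 Fluorescent calcium dye reports M1 activation in stably transfected CHO cells. Compounds, 15 concentrations, added after 1 h dye loading at 37 C; kinetic reading at 1 sec intervals.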
Assay [13] is described as follows: cAMP Responsive Elements (CRE) small molecule agonists, cell-based qHTS assay (AID 1963590). In a few lines:
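Compound exposure lasted 3 h at 37 C/5% CO2 in CRE-bla HEK 293T cells grown in assay medium with 10% dialyzed FBS and 25 mM HEPES. Reporter signal came from LiveBLAzer B/G FRET substrate, 2 h, room temperature.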

A short description of assay [14]: cAMP Responsive Elements (CRE) small molecule antagonists, cell-based qHTS assay (AID 1963591; active = well fitted inhibition curve with a large enough effect in the signal ratio in the repeat runs, not every such curve was filed as active; the % refers to the signal ratio). In a few lines:
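Stimulation used NKH477 at a final 0.25 uM for 3 h in compound-treated CRE-bla HEK293T cells, seeded 18 h beforehand. Reporter activity was measured with LiveBLAzer B/G FRET substrate after 2 h at room temperature.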

Assay [15] concerns the target Beta-2 adrenergic receptor (Homo sapiens) (UniProt P07550). The assay is described as follows: Adrenergic beta2 receptor (ADRB2) small molecule antagonists, cell-based qHTS assay (AID 1963592). Also: nearly all actives have a fitted effect of over 50% in size. Also: potency is read from the fitted curve at half-maximal effect. In a few lines:
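Assay format: CHO-ADRB2 cells, 18-20hr seeding at 37C/5% CO2, then compound plus 1nM isoproterenol agonist mix for 0.5hr RT. Homogeneous time-resolved fluorescence cAMP detection after 1hr, expressed as 665/615 nm ratio.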

The target is the same in assay [16]. The assay can be described thus: Adrenergic beta2 receptor (ADRB2) small molecule agonists, cell-based qHTS assay (AID 1963593).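 Also: CHO cells stably overexpressing human ADRB2.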 Put shortly:
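CHO cells stably over-expressing ADRB2 were plated overnight at 37C, then dosed with compounds plus a stimulation mix containing 100uM IBMX and 25uM Ro-20-1724 for 0.5hr at room temperature. cAMP was measured by HTRF competition, 1hr.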

The target in assay [17] is D(2) dopamine receptor (Homo sapiens) (UniProt P14416). The assay is described as follows: Dopamine D2 receptor (DRD2) small molecule agonists, cell-based qHTS assay (AID 1963594). Also: nearly all actives have a fitted effect of over 35% in size. Put shortly:
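HEK293 cells stably expressing human DRD2, pre-treated with PDE inhibitor Ro20-1724 (0.1 mM final) and compound 10 min at room temperature, then stimulated with NKH477 (200nM […]) for 30 min. cAMP read by HTRF (665/620 nm).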

Assay [18] has the same target. The assay can be described thus: Dopamine D2 receptor (DRD2) small molecule antagonists, cell-based qHTS assay (AID 1963595; active = well fitted inhibition curve with a large enough effect in the signal ratio in the repeat runs, with a control signal flat; the % refers to the signal ratio). Put shortly: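 Antagonist mode in DRD2-HEK293 cells: after compound addition with 0.1 mM Ro20-1724, cells received quinpirole (12 nM) and NKH477 (200 nM) for 30 min at room temperature; HTRF cAMP read after 1 h detection.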
Assay [19] can be described thus: p53 small molecule agonists, cell-based qHTS assay (AID 1963582; active = well fitted activation curve with a large enough effect in the signal ratio in the repeat runs, not every such curve was filed as active; the % refers to the signal ratio). Put shortly:
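After plating, p53RE-bla cells sat 5 h in the incubator; compounds or DMSO vehicle were pinned in; a 16 h incubation at 37 C followed; FRET substrate was added and, 2 h later at RT, fluorescence was measured.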

Assay [20] in a line: G protein-coupled receptor (GPCR) small molecule agonists, calcium flux assay: HEK293 wild type cell line counter screen (AID 1920065). Put shortly:
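Fluorescence intensity signals activation. After overnight (18 h) culture and a 1 h calcium dye load at 37 C, compounds are added by pin tool and the plate read at 480/540 nm for 3 min in 1 s steps.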

Sequence of D(2) dopamine receptor (Homo sapiens) (P14416 whole entry, looked up): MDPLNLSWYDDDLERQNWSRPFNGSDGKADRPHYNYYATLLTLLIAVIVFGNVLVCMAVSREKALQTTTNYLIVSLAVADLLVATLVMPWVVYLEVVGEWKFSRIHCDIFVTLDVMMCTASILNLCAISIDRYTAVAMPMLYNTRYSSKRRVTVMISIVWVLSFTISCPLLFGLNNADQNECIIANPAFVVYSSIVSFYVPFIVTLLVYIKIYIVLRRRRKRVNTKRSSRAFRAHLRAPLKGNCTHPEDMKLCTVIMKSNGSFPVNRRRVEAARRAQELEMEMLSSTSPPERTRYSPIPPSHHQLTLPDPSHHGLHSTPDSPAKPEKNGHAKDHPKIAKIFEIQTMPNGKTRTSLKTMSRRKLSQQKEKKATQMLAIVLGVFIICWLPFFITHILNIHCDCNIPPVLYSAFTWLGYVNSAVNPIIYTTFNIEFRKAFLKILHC
Sequence of Gonadotropin-releasing hormone receptor (Homo sapiens) (P30968 whole entry, looked up): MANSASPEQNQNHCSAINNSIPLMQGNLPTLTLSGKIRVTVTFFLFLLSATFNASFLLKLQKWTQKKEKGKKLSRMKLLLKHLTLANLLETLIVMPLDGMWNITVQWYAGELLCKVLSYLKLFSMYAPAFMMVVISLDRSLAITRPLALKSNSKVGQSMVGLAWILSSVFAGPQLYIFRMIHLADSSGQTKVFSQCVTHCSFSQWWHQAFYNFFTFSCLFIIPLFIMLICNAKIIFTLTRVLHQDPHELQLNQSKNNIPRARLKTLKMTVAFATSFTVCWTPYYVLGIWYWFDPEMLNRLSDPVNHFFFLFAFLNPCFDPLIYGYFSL
Sequence of Beta-2 adrenergic receptor (Homo sapiens) (P07550 whole entry, looked up): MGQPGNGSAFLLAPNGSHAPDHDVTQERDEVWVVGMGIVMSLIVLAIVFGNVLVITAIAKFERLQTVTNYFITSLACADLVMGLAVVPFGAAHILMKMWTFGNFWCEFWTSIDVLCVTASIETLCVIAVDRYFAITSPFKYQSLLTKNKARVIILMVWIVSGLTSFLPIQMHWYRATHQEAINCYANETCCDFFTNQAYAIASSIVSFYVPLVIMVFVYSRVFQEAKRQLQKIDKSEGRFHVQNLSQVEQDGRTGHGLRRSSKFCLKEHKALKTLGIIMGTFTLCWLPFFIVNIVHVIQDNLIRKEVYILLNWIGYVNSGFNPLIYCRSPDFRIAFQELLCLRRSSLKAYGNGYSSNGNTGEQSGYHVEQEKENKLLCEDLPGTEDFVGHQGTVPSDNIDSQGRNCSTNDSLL
Sequence of KiSS-1 receptor (Homo sapiens) (Q969F8 whole entry, looked up): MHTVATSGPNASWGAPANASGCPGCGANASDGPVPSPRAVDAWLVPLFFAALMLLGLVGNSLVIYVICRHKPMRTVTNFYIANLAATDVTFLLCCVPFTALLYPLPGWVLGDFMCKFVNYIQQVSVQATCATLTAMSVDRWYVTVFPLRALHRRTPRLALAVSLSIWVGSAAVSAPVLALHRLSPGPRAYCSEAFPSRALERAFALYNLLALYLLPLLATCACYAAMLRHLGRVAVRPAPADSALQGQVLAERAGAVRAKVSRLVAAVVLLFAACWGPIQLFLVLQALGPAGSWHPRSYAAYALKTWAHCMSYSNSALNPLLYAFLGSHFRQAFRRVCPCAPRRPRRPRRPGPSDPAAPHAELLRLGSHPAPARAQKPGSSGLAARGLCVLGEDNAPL
Sequence of Muscarinic acetylcholine receptor M1 (Homo sapiens) (P11229 whole entry, looked up): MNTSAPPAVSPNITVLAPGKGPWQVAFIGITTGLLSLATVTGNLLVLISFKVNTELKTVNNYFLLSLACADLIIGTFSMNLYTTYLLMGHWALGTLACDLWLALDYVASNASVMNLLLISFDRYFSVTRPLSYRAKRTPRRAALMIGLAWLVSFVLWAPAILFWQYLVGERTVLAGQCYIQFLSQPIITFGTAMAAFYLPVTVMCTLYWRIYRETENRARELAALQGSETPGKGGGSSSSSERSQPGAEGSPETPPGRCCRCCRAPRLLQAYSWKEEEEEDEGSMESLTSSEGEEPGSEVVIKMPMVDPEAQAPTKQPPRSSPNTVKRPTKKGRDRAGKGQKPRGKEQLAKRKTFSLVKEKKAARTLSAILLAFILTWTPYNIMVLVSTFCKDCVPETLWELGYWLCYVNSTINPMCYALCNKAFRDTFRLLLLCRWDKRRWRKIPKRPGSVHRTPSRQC

Take `FC(F)(F)c1ccc(Cl)cc1`: the Potency entry in assay [1], in [2], in assay [3], in assay [4], in assay [5] and in assay [6] was “inactive” in each case. The Potency result in [7], in [8], in assay [9], in [10], in assay [11] and in [12] was “inactive” each time. Moreover, the Potency result in [13], in assay [14], in [15], in [16], in assay [17] and in [18] was “inactive” throughout.

For the molecule `CCNc1nc(Cl)nc(NC(C)C)n1`, the Potency result in [1], in assay [2], in assay [3], in assay [4], in assay [5] and in assay [6] was “inactive” throughout. Besides, the Potency result in assay [7], in assay [8], in [19], in [9], in assay [10] and in assay [11] was “inactive” each time. For the same molecule, the Potency result in [13], in [14], in assay [15], in assay [16], in assay [17] and in [18] was “inactive” throughout.

As for `CC(C)C1(C)N=C(c2ncccc2C(=O)O)NC1=O` (stereo unspecified), the Potency result in assay [1], in assay [2], in assay [3], in assay [4], in [5] and in assay [6] was “inactive” in each case. Also, the Potency entry in assay [7], in assay [8], in assay [9], in assay [10], in assay [11] and in assay [12] was “inactive” in each case. For the same molecule, the Potency entry in assay [13], in assay [14], in assay [15], in [16], in assay [17] and in assay [18] was “inactive” throughout.

For the molecule `Nc1nc(=S)[nH][nH]1`, the Potency entry in assay [1], in assay [2], in [3], in assay [20], in [5] and in assay [6] was “inactive” in each case. Also, the Potency entry in assay [7], in [8], in assay [19], in assay [9], in assay [10] and in [11] was “inactive” throughout. Further, the Potency result in assay [12], in [13], in assay [14], in assay [15], in [16] and in assay [17] was “inactive” each time. Moreover, in assay [18], the Potency entry is “inactive”.

Regarding `O=C(O)C(F)(F)C(F)(F)C(F)(F)C(F)(F)C(F)(F)C(F)(F)F`, the Potency result in assay [1], in [2], in assay [3], in assay [20], in assay [5] and in [6] was “inactive” each time. In addition, the Potency result in assay [7], in [8], in [19], in [9], in assay [10] and in assay [11] was “inactive” in each case. Also, the Potency entry in assay [12], in assay [13], in assay [14], in assay [15], in assay [16] and in assay [17] was “inactive” each time.

As for `CC(C#N)CCC#N` (stereo unspecified), the Potency entry in assay [1], in assay [2], in assay [3], in assay [20], in [5] and in assay [6] was “inactive” each time. The Potency result in assay [7], in assay [8], in [19], in assay [9], in assay [10] and in assay [11] was “inactive” each time. In addition, the Potency result in assay [12], in assay [13], in assay [14], in assay [15], in assay [16] and in assay [17] was “inactive” in each case. The Potency result in assay [18] is “inactive”.

As to `CCCCSP(=O)(SCCCC)SCCCC`, the Potency entry in assay [1], in assay [2], in assay [3], in [4], in assay [6] and in assay [7] was “inactive” each time. The Potency entry in [8], in [19], in [9], in assay [10], in assay [14] and in assay [15] was “inactive” throughout. In addition, the Potency result in [17] and in assay [18] was “inactive” in each case.

Consider `Cn1cc(-c2ccccc2)c(=O)c(-c2cccc(C(F)(F)F)c2)c1`, for which the Potency entry in assay [1], in [2], in assay [3], in [4], in assay [5] and in [6] was “inactive” throughout. Besides, the Potency result in assay [8], in assay [19], in assay [9], in [10], in [11] and in [12] was “inactive” throughout. Moreover, the Potency result in assay [13], in assay [14], in [17] and in assay [18] was “inactive” throughout. In addition, the Potency in assay [15] was 29.9 µM (active) and inactive.

(Values after PubChem BioAssay (Tox21).)
